# Laboratory results taken from article PMC4336329 (PLoS ONE, 2015).
# The campaign covered roughly 310,000 compounds. About 14,000 (4.5%) showed an effect of 50% or more. The effect is printed as a negative number. The full list was thinned out, with strong results kept by preference.
# Target: human ether-à-go-go-related gene (hERG) potassium channel (human, UniProt Q12809)
# Assay: primary screen, population patch clamp on CHO cells stably expressing hERG; higher = less effect of the substance
# 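Further: peak tail current of the secondary pulse compared with the same well before compound.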
# Sequence of human ether-à-go-go-related gene (hERG) potassium channel (Q12809 whole entry, looked up): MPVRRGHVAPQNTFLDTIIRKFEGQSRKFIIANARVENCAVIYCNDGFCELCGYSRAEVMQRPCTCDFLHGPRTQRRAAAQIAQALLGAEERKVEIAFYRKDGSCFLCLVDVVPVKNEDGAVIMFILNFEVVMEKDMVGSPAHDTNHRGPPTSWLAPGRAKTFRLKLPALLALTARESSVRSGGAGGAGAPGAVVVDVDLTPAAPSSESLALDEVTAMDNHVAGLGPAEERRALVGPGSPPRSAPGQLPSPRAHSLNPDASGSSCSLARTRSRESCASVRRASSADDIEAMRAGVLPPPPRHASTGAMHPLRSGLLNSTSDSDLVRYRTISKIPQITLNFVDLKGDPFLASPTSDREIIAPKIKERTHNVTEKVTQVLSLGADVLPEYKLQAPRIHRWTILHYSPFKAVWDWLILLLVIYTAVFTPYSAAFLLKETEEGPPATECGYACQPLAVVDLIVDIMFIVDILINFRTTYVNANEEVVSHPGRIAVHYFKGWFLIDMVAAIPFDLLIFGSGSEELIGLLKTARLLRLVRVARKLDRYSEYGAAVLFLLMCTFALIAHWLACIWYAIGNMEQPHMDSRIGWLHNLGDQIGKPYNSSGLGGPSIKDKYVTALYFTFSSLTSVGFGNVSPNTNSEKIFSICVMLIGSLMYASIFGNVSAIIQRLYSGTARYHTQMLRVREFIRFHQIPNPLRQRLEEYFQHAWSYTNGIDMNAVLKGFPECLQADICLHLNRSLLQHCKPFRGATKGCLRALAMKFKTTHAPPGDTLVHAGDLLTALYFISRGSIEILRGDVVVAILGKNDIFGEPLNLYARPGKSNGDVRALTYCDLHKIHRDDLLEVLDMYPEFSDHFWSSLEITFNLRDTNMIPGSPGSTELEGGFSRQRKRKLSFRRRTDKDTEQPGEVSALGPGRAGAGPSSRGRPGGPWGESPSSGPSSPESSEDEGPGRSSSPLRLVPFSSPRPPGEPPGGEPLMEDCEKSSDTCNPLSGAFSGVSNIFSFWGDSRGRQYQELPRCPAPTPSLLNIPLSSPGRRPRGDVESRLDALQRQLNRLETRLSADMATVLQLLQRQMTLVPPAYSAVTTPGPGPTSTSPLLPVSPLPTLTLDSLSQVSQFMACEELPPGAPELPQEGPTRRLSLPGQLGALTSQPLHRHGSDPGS
row,SMILES,"hERG current change (%, negative = inhibition) at 10uM [%]"
1,C=CCN1C(=O)NC(=O)/C(=C/c2cc3c4c(c2)CCCN4CCC3)C1=O,-10.2
2,COc1ccc(C(=O)NCCc2nnc3ccc(SCC(=O)Nc4cc(C)on4)nn23)cc1,4.8
3,Cc1ccsc1C(=O)NC1CCCN(Cc2ccc(Cl)cc2)C1 (stereo not shown),-56.2
4,Br.O=C1SC(SC(=Nc2ccccc2)Nc2ccccc2)C(=O)N1c1ccccc1 (stereo not shown),11.1
5,CC(=O)c1c(COC(=O)c2cccc(C)c2)nc2ccccc2[n+]1[O-],-1.95
6,CCCC(=O)Nc1c(C(=O)OCC)oc2ccccc12,1.98
7,Nn1c(Cc2ccccc2F)nnc1SCCOc1ccc(Cl)cc1,-14.1
8,O=C1CC(N2CCN(C(c3ccccc3)c3ccccc3)CC2)C(=O)N1 (stereo not shown),-0.687
9,CC(=O)c1cccc(CN2CCC(CO)(CCCc3ccccc3)CC2)c1,-63.9
10,CN(C)C(=O)c1ccccc1Sc1ccc(Cl)cc1Cl,-70.4
11,CSc1ccc(S(=O)(=O)NCC(=O)OCC(=O)N2CCCC2=O)cc1[N+](=O)[O-],-9.51
12,COc1cccc(C(=O)Nc2cc(NC(=O)c3cccs3)ccc2C)c1OC,-14
13,O=C(NCCO)/C(=C\c1cccs1)NC(=O)c1cccs1,18.7
14,CC(=O)Nc1ccc(NC(=O)c2cccc(S(=O)(=O)N(C)C3CCCCC3)c2)cc1,6.97
15,O=C(Nc1ccc(Cl)c(S(=O)(=O)N2CCOCC2)c1)c1ccc2c(c1)OCCO2,12.6
16,Cl.O=C(CCN1CCCCCC1)Nc1ccc(F)cc1,-42.8
17,CCN(CC)CCCNc1nc2cc(OC)c(OC)cc2c2nc(-c3ccccc3)nn12,-7.77
18,COC(=O)c1ccc(CN2CCN(Cc3ccccc3)C(CCO)C2)cc1 (stereo not shown),-16.5
19,COC(=O)C(C)Oc1ccc2c(c1)O/C(=C\c1cccc(Br)c1)C2=O (stereo not shown),-46.9
20,Cc1ccc(Sc2cc(C(=O)NCCN(C)C)c3ccccc3n2)cc1,-93.9
21,O=C(CSc1ccccc1F)Nc1ccc(N2CCOCC2)cc1,3.82
22,COc1ccc(-n2ccc(=O)c3c2CCCC3=O)cc1,13.5

row,SMILES,"hERG current change (%, negative = inhibition) at 10uM [%]"
1,CCOc1ccc(N2CC(C(=O)N3CC(C)OC(C)C3)CC2=O)cc1 (stereo not shown),20
2,COc1ccccc1C1CC(c2ccc(Cl)cc2)Nc2ncnn21 (stereo not shown),-44.8
3,COc1ccc(OC)c(N(CC(=O)NC2CC3CCC2C3)S(=O)(=O)c2ccccc2)c1 (stereo not shown),-59.7
4,O=C(Nc1ccccc1)N(Cc1cccnc1)Cc1ccco1,-32.9
5,COc1ccc(S(=O)(=O)N2CCN(C)CC2)cc1C(=O)Nc1ccccc1,1.79
6,COc1ccccc1N1CCN(C2CCN(S(=O)(=O)c3ccc(NC(C)=O)cc3)CC2)CC1,0.727
7,O=C(NCCN1CCN(C(=O)c2ccc(F)cc2)CC1)C(=O)NCc1ccccc1,-73.9
8,COC(=O)CS(=O)(=O)c1ccsc1C(=O)Nc1ccc(F)cc1,3.5
9,Cn1c(O)c(C=NC2CCN(Cc3ccccc3)CC2)c(=O)[nH]c1=O,-26.5
10,CCc1ccc(NC(=O)C2CCCN(S(C)(=O)=O)C2)cc1 (stereo not shown),21.3
11,Cc1noc(C)c1COc1cccc(C(=O)Nc2ccc3c(c2)OCO3)c1,9.81
12,S=C(NCCCc1ccccc1)Nc1ccc(Br)cc1,17.9
13,COc1nc(-c2ccc(Cl)cc2Cl)nc2ccccc12,6.59
14,O=C(CSc1nc2ccccc2c(=O)n1-c1ccccc1)NCc1ccc2c(c1)OCO2,3.23
15,O=C(NCCCn1ccnc1)c1cc(-c2ccccc2)on1,-16.3
16,O=C(CSc1cc([N+](=O)[O-])cc(S(=O)(=O)Cc2ccccc2)c1)NC1CC1,-9.88
17,CCCCCn1nc(C(=O)N(CCOC)c2c(N)n(CCCC)c(=O)[nH]c2=O)c2ccccc2c1=O,-3.44
18,O=C(CN1CCN(c2ccc(F)cc2)CC1)Nc1ccc(F)c(F)c1,-27.8
19,Cc1cccc(C(=O)NNC(=O)CCC(=O)Nc2cccc(Cl)c2C)c1,9.03
20,CSc1ccccc1OCc1cc(C(=O)N(C)C(C)c2ccccn2)no1 (stereo not shown),-10.6
21,Cc1ccc(NC(=O)C2=COCCO2)cc1S(=O)(=O)N1CCOCC1,-0.0399
22,CCn1c(SCC(=O)Nc2cccc(NC(=O)c3ccco3)c2)nnc1-c1cccs1,-79.8

row,SMILES,"hERG current change (%, negative = inhibition) at 10uM [%]"
1,CC(C)CC(NC(=O)C1CCC(C)CC1)C(=O)NCc1ccccn1 (stereo not shown),18
2,c1ccc(-n2nnnc2SCc2ccccn2)cc1,7.26
3,CCn1c(SCC(=O)c2ccccc2)nnc1-c1cccs1,-14.8
4,CCCN(CCC)Cc1cc2ccccc2c2c1COC2,-29
5,O=C(c1cccc([N+](=O)[O-])c1)N1CCOCC1,11.7
6,CC[n+]1c(/C=C2/C=C(C)CC(C)(C)C2)sc2ccc(OC)cc21.Cc1ccc(S(=O)(=O)[O-])cc1,-68.7
7,CCCCNc1ccc(S(N)(=O)=O)cc1[N+](=O)[O-],-0.608
8,COc1ccc2c(c1)nc(SCC(O)c1ccccc1)n2C (stereo not shown),-60.2
9,Cl.N=c1n(CCO)c2ccccc2n1Cc1ccccc1,-25.1
10,COc1cccc(C(=O)Nc2cc(-c3cn4cccnc4n3)ccc2C)c1,-12
11,CCOc1ccc(NC(=O)COC(=O)CNC(=O)c2ccc(-c3ccccc3)cc2)cc1,2.3
12,COc1cccc(NC(=O)CN(C)C(=O)c2ccc(NC3CC3)c([N+](=O)[O-])c2)c1,-73.4
13,O=C(Cn1nc(-c2cccc(Cl)c2)ccc1=O)Nc1ccccc1Br,10.7
14,Cc1ccc(CC(=O)Nc2cc(C)ccn2)cc1,11.2
15,CN1CCN(C(=O)/C(=C/c2ccc([N+](=O)[O-])cc2)NC(=O)c2ccccc2)CC1,-81.5
16,CCCCN(CCCC)CCNC(=O)CN1C(=O)CSc2ccc(S(=O)(=O)N3CCCCC3)cc21,-74.7
17,Cn1c(=O)n(C)c2cc([N+](=O)[O-])c(N3CCN(C(=O)c4ccccc4)CC3)cc21,-36.1
18,O=C(NC1CCCCCC1)c1ccc2nc3cc(Cl)ccc3c(=O)n2c1,7.94
19,CCc1ccccc1Nc1cc(C(=O)NCc2ccccn2)c2ccccc2n1,-57.8
20,COc1cccc(C(=O)C2=NN(C(C)=O)CC2c2ccco2)c1 (stereo not shown),-15.8
21,CCCNC(=O)N1[C@H]2CC[C@@H]1C(C(=O)OC)=C(c1ccc(OC(F)(F)F)cc1)C2,-27.4
22,COc1ccc(C(CNC(=O)c2cccc(S(=O)(=O)N(C)c3ccccc3)c2)N2CCCC2)cc1 (stereo not shown),-60.2

row,SMILES,"hERG current change (%, negative = inhibition) at 10uM [%]"
1,OCC(O)C(O)C(O)C(O)C1NCCS1 (stereo not shown),0.867
2,Cc1nnn(C23CC4CC(CC(C4)C2)C3)n1,7.98
3,O=C(CS(=O)(=O)c1ccccc1)Nc1nc(-c2ccc(F)cc2)cs1,16.6
4,Cc1ccc(NC(=O)COC(=O)[C@H](C)NC(N)=O)c(C)c1,15.1
5,COc1ccc(NC(=O)CN(C)S(=O)(=O)c2cccc3nsnc23)cc1,-21.9
6,Cn1c(N2CCOCC2)nc2c1c(=O)n(Cc1ccc(Cl)c(Cl)c1)c(=O)n2C,-50.5
7,CCCCn1nc(NC(=O)CC)c2cc3cc(OC)ccc3nc21,-11.2
8,COc1ccc(C(C)NC(=O)CCc2ccccc2)cc1 (stereo not shown),10
9,CC(C)(C)c1ccc(NC(=O)COc2ccc(-n3ccnc3)cc2)cc1,-56.5
10,Cc1ccccc1NC(=O)c1ccc(Cl)c(NC(=O)c2ccncc2)c1,-32.1
11,CN(CC(=O)Nc1ccc(C#N)cc1)Cc1ccc(Cl)c(Cl)c1,-60.8
12,Cc1c(OCC(=O)N2CCC(C(N)=O)CC2)ccc2c3c(c(=O)oc12)CCC3,7.25
13,O=C(Cn1ncc2c3ccccc3n(Cc3ccccc3)c2c1=O)NCCCN1CCCC1=O,-29.8
14,COc1ccc2nc(NC(=O)CS(=O)(=O)Cc3ccccc3)sc2c1,23.2
15,Cc1cc(C)nc(N/N=C/c2c(CO)cnc(C)c2O)n1,-10.7
16,O=C(c1ccc([N+](=O)[O-])cc1)N1CCSC1c1ccc(Cl)cc1 (stereo not shown),-76.9
17,Cc1ccc(S(=O)(=O)NC(C)(C)CSc2nncn2N)cc1,9.75
18,CN(C)S(=O)(=O)c1ccc(N2CCCC2)c(C(=O)Nc2ccc(Br)cc2F)c1,3.03
19,CSc1ccccc1NC(=O)c1cc(S(=O)(=O)N(C)C)ccc1N1CCCC1,-54.7
